# Test results reported in PubChem BioAssay.
# Activity calls are given as the source filed them.
# What was measured:
# [1] = binders of probe aFSTL3 on microarray, primary screen, stem cell growth factor project, biochemical, small-molecule microarray, fluorescence 635/667 (AID 1064); settings: higher = more signal;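 also: measures binding of the biotinylated anti-FSTL3 antibody to printed compounds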
# [2] = binders from COS7 lysate, DM2A8 probe, primary screen, torsin A project, cell lysate, small-molecule microarray, fluorescence 635/667 (AID 1065); settings: higher = more signal, COS7 lysate expressing mutant human TOR1A
# [3] = binders of probe aFGF2 on microarray, primary screen, stem cell growth factor project, biochemical, small-molecule microarray, fluorescence 635/667 (AID 1067); settings: higher = more signal;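 also: measures binding of biotinylated aFGF2 protein to printed compounds on slides; z-score merges feature fluorescence and signal-to-noise across triplicate slides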
# [4] = binders of probe aFGF10 on microarray, primary screen, stem cell growth factor project, biochemical, small-molecule microarray, fluorescence 635/667 (AID 1071); settings: higher = more signal;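 also: score merges 667 nm spot intensity and signal to noise from triplicate slides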
# [5] = target: Neurogenic locus notch homolog protein 2 (Homo sapiens) (UniProt Q04721); experiment: Notch2 binders on small-molecule microarrays, primary screen, biochemical, small-molecule microarray, 635 nm fluorescence, stem cell growth factors (AID 1073); settings: Notch2 binding, higher = more signal
# [6] = target: Pro-neuregulin-1, membrane-bound isoform (Homo sapiens) (UniProt Q02297); experiment: NRG1 binders on small-molecule microarrays, primary screen, psychiatric disease protein project, biochemical, small-molecule microarray, fluorescence 635/667 (AID 1075); settings: NRG1 binding, 635 nm fluorescence, higher = more signal;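 also: score combines 667 nm spot fluorescence with signal to noise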
# [7] = tested on: Neuregulin-1 EGF-like domain; experiment: binders of neuregulin-1 EGF-like domain, primary screen, biochemical, small-molecule microarray, 635 nm fluorescence (AID 1081); settings: small-molecule microarray binding, higher = more signal;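 also: binding of the protein to compounds printed on small-molecule microarray slides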
# [8] = FRG1 promoter luciferase signal modulators, primary screen, FRG1 inhibition for FSHD, cell-based, C2C12 myotubes, firefly/Renilla luciferase, luminescence (AID 1084); settings: higher = more signal, called active from +8 up or from −8 down
# [9] = binders of probe aFST on microarray, primary screen, stem cell growth factor project, biochemical, small-molecule microarray, fluorescence 635/667 (AID 1086); settings: higher = more signal;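 also: score merges 667 nm fluorescence with signal-to-noise of each printed compound spot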
# [10] = binders of probe aHhip on microarray, primary screen, stem cell growth factor project, biochemical, small-molecule microarray, fluorescence 635/667 (AID 1087); settings: higher = more signal;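 also: score merges spot fluorescence at 667nm with spot signal to noise ratio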
# [11] = tested on: PRMT1 (protein arginine N-methyltransferase 1); experiment: PRMT1 binders on small-molecule microarrays, primary screen, biochemical, small-molecule microarray, 635 nm fluorescence (AID 1088); settings: small-molecule microarray binding, higher = more signal;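 also: binding of Prmt1 protein to compounds spotted on small-molecule microarray slides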
# [12] = yeast growth modulation, basal conditions, primary screen, YJM789 clinical isolate, OD600, 24 h (AID 1089);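 also: growth of clinical yeast isolate S. cerevisiae YJM 789 seeded 1000 cells per well; test concentration not given here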; settings: S. cerevisiae YJM789 growth, higher = more signal, called active from +8 up or from −8 down
# [13] = fission yeast growth modulation, primary screen, strain 972, OD600, 24 h, no modulator (AID 1090);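 also: basal condition with compound alone and no growth modifier present; test concentration not given here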; settings: S. pombe 972 growth, higher = more signal, called active from +8 up or from −8 down
# [14] = S. cerevisiae growth modulation with rapamycin, primary screen, strain BY4716, OD600, 96 h (AID 1091); settings: higher = more signal, called active from +8 up or from −8 down; also: test concentration not given here
# [15] = target: Torsin-1A-interacting protein 2 (Homo sapiens) (UniProt Q8NFQ8); experiment: LULL1 binders on small-molecule microarray, primary screen, cell lysate, human LULL1 lysate, 635/667 nm fluorescence (AID 1092); settings: hLULL1 lysate binding, 635 nm fluorescence, higher = more signal;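 also: probe is lysate of COS7 cells overexpressing human LULL1; score merges per-feature 667 nm fluorescence with signal-to-noise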
# [16] = E. coli growth modulation, two-sided OD650, primary screen, E. coli filamentation project, strain DRC41, 24 h (AID 1093); settings: OD650, 24 h, higher = more signal, called active from +8 up or from −8 down;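 also: MC1000 strain lacking acrAB efflux and sulA so SOS filamentation is blocked; test concentration not given here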
# [17] = small-molecule microarray binders of probe aLefty2, primary screen, biochemical, biotinylated probe, 635/667 nm fluorescence (AID 1094); settings: higher = more signal;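 also: score merges spot fluorescence near 667 nm with spot signal-to-noise ratio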
# [18] = tested on: Noggin (protein binding on small-molecule microarray); experiment: Noggin binders on small-molecule microarray, primary screen, biochemical, 635/667 nm fluorescence (AID 1095); settings: 635 nm fluorescence, higher = more signal;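 also: score merges 667 nm feature fluorescence with signal to noise over triplicate slides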
# [19] = target: Neurogenic locus notch homolog protein 3 (Homo sapiens) (UniProt Q9UM47); experiment: NOTCH3 binders on small-molecule microarray, primary screen, biochemical, 635/667 nm fluorescence (AID 1096); settings: NOTCH3 binding, 635 nm fluorescence, higher = more signal
# [20] = small-molecule microarray binders of probe aEGFR, primary screen, biochemical, biotinylated probe, 635/667 nm fluorescence (AID 1097); settings: higher = more signal;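 also: probe is a biotinylated anti-EGFR antibody binding compounds printed on slides; score combines fluorescence near 667 nm and signal to noise of each spot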
# Chain of Neurogenic locus notch homolog protein 2 (Homo sapiens) (Q04721 whole entry, looked up, canonical isoform): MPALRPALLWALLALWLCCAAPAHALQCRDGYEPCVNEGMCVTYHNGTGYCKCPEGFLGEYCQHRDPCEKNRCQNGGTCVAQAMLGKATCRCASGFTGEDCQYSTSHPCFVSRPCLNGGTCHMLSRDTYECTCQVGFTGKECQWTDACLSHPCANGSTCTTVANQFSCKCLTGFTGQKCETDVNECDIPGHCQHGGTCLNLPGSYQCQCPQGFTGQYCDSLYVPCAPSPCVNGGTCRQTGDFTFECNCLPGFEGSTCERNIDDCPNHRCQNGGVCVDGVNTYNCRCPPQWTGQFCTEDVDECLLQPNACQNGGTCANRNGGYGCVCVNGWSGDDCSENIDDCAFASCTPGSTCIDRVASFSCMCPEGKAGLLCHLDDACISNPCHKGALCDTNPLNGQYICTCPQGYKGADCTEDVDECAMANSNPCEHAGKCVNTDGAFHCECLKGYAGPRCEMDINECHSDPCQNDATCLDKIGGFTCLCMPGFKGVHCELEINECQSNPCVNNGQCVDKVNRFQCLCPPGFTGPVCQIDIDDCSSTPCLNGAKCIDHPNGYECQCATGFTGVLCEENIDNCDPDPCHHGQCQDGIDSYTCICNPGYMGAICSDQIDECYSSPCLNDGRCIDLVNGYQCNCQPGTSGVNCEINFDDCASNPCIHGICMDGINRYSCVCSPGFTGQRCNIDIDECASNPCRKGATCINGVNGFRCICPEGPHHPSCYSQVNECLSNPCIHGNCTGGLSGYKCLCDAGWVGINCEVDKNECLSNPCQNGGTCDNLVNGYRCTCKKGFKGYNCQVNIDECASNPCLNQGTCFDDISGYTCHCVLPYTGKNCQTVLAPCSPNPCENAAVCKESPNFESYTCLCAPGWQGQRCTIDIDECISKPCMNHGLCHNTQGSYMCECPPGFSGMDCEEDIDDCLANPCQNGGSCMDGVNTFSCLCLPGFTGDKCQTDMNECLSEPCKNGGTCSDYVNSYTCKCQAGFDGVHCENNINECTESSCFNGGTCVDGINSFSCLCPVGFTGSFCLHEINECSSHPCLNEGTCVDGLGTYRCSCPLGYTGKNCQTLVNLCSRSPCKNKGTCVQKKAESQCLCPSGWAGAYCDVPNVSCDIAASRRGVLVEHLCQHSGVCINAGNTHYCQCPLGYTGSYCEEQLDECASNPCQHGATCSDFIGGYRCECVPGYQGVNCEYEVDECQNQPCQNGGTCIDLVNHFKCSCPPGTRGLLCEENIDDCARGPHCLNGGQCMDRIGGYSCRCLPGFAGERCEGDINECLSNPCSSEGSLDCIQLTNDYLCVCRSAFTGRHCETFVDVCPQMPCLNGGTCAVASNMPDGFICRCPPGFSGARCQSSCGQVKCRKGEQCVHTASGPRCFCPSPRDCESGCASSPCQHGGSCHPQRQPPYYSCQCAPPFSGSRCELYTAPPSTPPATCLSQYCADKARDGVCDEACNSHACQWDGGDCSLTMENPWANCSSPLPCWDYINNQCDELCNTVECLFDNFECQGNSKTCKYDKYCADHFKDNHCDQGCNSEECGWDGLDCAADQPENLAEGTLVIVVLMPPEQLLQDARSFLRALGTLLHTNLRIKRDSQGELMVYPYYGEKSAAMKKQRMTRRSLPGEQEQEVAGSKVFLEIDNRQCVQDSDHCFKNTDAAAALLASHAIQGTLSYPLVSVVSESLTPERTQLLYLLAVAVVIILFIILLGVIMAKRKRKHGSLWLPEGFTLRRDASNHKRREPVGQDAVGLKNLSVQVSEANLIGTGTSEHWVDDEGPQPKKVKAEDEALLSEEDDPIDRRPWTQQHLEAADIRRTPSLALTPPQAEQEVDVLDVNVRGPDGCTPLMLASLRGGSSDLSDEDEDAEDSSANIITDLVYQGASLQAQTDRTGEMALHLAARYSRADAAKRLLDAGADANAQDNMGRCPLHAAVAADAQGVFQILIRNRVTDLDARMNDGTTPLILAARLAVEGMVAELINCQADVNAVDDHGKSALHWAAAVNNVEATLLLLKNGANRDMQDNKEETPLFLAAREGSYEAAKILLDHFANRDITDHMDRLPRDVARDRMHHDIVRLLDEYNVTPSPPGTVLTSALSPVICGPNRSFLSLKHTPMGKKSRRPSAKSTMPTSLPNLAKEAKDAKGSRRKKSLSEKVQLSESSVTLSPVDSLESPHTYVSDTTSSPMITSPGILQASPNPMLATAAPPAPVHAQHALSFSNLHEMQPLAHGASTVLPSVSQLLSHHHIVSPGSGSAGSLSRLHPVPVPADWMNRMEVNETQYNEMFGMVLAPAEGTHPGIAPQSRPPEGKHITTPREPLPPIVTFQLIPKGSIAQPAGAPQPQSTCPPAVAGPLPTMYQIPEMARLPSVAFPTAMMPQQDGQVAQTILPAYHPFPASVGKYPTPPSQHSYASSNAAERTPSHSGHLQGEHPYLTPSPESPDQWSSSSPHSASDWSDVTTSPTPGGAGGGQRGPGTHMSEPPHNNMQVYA
# Chain of Neurogenic locus notch homolog protein 3 (Homo sapiens) (Q9UM47 whole entry, looked up): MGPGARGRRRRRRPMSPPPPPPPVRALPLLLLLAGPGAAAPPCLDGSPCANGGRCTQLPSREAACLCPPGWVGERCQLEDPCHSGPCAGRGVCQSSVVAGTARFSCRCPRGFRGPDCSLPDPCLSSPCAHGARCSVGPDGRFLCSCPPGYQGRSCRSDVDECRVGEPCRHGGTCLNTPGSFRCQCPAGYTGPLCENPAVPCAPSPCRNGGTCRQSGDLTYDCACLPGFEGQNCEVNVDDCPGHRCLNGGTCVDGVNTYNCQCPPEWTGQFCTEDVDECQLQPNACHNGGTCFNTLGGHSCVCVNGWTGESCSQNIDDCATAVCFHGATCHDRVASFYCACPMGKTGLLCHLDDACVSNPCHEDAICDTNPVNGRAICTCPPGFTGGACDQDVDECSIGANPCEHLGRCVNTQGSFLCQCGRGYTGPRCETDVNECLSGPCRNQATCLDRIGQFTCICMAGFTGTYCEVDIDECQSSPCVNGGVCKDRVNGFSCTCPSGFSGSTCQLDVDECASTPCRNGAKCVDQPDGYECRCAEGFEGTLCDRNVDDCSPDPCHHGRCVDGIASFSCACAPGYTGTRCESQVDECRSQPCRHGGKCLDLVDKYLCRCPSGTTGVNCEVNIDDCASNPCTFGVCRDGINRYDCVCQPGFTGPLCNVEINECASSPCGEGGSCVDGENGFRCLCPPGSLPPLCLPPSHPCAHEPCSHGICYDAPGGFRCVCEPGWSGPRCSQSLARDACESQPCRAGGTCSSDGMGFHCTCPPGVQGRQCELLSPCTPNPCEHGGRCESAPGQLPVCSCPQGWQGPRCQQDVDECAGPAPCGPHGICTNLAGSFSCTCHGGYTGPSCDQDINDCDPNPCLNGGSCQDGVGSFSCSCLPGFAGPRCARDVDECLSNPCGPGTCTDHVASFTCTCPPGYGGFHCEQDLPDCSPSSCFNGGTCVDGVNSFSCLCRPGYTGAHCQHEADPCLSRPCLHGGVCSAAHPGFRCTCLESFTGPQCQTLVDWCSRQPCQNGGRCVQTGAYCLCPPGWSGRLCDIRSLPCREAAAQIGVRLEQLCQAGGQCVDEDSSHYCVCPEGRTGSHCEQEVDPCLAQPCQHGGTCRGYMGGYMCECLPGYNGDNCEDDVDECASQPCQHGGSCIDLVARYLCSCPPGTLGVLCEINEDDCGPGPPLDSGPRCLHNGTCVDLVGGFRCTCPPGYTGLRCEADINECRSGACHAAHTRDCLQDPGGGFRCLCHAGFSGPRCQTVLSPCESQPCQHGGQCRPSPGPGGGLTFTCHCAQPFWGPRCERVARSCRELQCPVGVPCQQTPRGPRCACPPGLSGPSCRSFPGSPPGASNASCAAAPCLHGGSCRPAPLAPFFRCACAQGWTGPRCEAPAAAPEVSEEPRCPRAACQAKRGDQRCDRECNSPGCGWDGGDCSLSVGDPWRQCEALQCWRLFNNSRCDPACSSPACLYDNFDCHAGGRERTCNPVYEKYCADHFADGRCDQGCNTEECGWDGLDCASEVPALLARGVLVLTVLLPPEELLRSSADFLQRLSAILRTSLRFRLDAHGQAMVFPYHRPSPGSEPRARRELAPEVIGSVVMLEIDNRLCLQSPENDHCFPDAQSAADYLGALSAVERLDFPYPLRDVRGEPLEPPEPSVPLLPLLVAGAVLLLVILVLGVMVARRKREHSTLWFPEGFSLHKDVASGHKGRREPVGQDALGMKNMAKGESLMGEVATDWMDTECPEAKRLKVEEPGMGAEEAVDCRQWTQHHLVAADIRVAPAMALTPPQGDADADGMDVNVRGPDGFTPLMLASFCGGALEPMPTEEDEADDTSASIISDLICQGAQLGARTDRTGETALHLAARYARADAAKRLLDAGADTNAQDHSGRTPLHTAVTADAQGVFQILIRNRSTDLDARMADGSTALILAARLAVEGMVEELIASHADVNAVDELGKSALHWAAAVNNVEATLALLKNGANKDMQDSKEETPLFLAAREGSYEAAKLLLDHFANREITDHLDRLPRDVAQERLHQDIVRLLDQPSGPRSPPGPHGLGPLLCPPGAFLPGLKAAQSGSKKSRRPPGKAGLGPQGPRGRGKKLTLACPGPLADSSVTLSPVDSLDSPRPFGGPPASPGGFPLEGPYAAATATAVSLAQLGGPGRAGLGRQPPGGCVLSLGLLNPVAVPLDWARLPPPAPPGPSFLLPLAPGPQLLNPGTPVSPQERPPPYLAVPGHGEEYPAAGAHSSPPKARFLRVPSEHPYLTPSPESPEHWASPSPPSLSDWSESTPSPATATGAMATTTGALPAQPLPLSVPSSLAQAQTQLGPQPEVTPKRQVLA
SMILES,composite z-score [1],composite z-score [2],composite z-score [3],composite z-score [4],composite z-score [5],composite z-score [6],composite z-score [7],z-score [8],composite z-score [9],composite z-score [10],composite z-score [11],z-score [12],z-score [13],z-score [14],composite z-score [15],z-score [16],composite z-score [17],composite z-score [18],composite z-score [19],composite z-score [20]
C[C@@H](c1ccccc1)N1C(=O)[C@H]2[C@H]3[C@H](O)[C@H](O)CC(=NOCc4ccccc4)[C@H]3CC[C@H]2C1=O,-0.393,0.0852,-0.0667,0.0945,0.39,0.381,1.22,-0.405 (inactive),0.317,-0.0383,1.3,0.435 (inactive),0.107 (inactive),0.0942 (inactive),2.38,-0.0659 (inactive),-0.0942,0.374,0.354,-0.0424
COC(=O)CC=C[C@@H](C)[C@@H](C=NO[C@@H]1O[C@H](COC(C)=O)[C@@H](OC(C)=O)[C@H](OC(C)=O)[C@H]1OC(C)=O)NS(=O)(=O)c1ccc(C)cc1,-0.486,0.969,-0.158,0.367,1.11,-0.993,-1.37,-0.443 (inactive),0.068,-0.0645,1.41,0.0457 (inactive),-0.23 (inactive),-0.615 (inactive),-0.147,-1.32 (inactive),-0.134,0.521,0.545,-0.152
CCN1C(=O)[C@H]2[C@H]3[C@H](O)[C@H](O)CC(=O)[C@@H]3CC[C@H]2C1=O,-0.676,0.0277,-0.0692,0.463,0.575,0.379,1.01,-0.136 (inactive),0.276,-0.226,0.705,0.0074 (inactive),-0.268 (inactive),-0.139 (inactive),1.36,0.439 (inactive),-0.145,0.441,0.717,-0.0115
CC(C)=CCCC(C)=CCON=C1C[C@@H](O)[C@@H](O)[C@@H]2[C@@H]3C(=O)N(C4CCCCC4)C(=O)[C@@H]3CC[C@@H]12,1.18,0.76,-0.132,0.332,-0.0557,-0.148,0.598,0.735 (inactive),0.0152,-0.374,0.614,-0.671 (inactive),-2.8 (inactive),-0.513 (inactive),-0.687,-0.257 (inactive),-0.15,0.615,-0.407,-0.0956
COC(=O)CC=C[C@@H](C)[C@@H](C=NO[C@@H]1O[C@H](COC(C)=O)[C@@H](OC(C)=O)[C@H](OC(C)=O)[C@H]1OC(C)=O)OC,-0.48,1.26,0.0167,-0.41,1.03,-0.617,-1.05,0.572 (inactive),0.354,0.189,1.18,0.492 (inactive),0.146 (inactive),0.119 (inactive),0.062,-0.742 (inactive),-0.0397,0.27,-0.297,-0.0506
COC(=O)C1=C(C)N(Cc2ccccc2)[C@]23O[C@](C(=O)OC)(C(=O)N2[C@@H]1c1ccccc1)C(C(=O)OC)=C3C(=O)OC,-0.309,0.458,-0.0232,1.1,0.926,0.435,1.21,-1.51 (inactive),0.294,-0.0003,1.36,-1.68 (inactive),-2.66 (inactive),-1.85 (inactive),1.31,0.521 (inactive),-0.0228,0.551,1.12,0.0478
O=C1[C@H]2[C@H]3[C@H](O)[C@H](O)CC(=NOCc4ccccc4)[C@@H]3CC[C@H]2C(=O)N1c1ccc(F)cc1F,1.17,-0.0135,-0.197,0.423,0.104,-0.0591,-0.646,-0.738 (inactive),0.0704,-0.236,-0.755,-1.94 (inactive),-0.469 (inactive),-0.996 (inactive),0.324,-0.778 (inactive),-0.205,0.358,-0.283,-0.125
COC(=O)NCC=Cc1nc(CCCO)co1,-0.596,0.273,-0.0174,0.525,0.623,0.177,0.414,-0.435 (inactive),0.0512,-0.287,-0.227,0.084 (inactive),0.211 (inactive),0.214 (inactive),0.39,0.423 (inactive),-0.0139,0.501,0.903,0.0678
CC(=O)O[C@H]1C2=CO[C@H](C)[C@H]3[C@H]4C5=C([C@H](O)[C@H]6O[C@H]6C5=O)[C@H](OC4C)[C@@]23C(=O)[C@@H]2O[C@@H]21 (stereo not given in full),-0.186,0.0382,-0.0724,0.705,0.673,0.435,1.01,-3.35 (inactive),0.163,0.154,0.593,0.116 (inactive),0.197 (inactive),0.0253 (inactive),0.946,-0.681 (inactive),-0.299,0.433,0.392,-0.0047
CC(=O)OC[C@H]1O[C@H](CCON=C2[C@H]3CCn4c(=O)n(-c5ccccc5)c(=O)n4[C@H]3[C@H](O)[C@@H]3O[C@H]23)C=C[C@@H]1OC(C)=O,-0.47,0.141,-0.0218,0.448,0.57,-0.147,0.18,-0.513 (inactive),0.476,0.163,0.156,-0.111 (inactive),0.127 (inactive),0.49 (inactive),0.77,0.93 (inactive),-0.25,1.43,0.587,0.0488
